Experimental findings from PubChem BioAssay (NCI) are described below.

Several values for one entry are separate records, joined by “and”; a condition that tells them apart may be missing. Equal values may be shown once. About 83,000 compounds went through this panel and 20% of them were active in at least one assay; those are over-represented in the sample as a whole.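 48-hour exposure, single concentration, 96-well plates; percent growth endpoint where 0 means no net growth. Active: below 10.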 Activity calls are given as the source filed them. Where a SMILES comes first, the peptide text is derived from it. The star is where a group is joined. Trt = c1ccc(C(c2ccccc2)(c2ccccc2)*)cc1; Cbz = O=C(OCc1ccccc1)*

The first test has as its system SK-MEL-5 melanoma. In words: NCI-60 one-dose screen, 48 h (100 = growth as untreated, 0 = no growth, -100 = all killed). To be noted: 10 µM. The procedure: Growth inhibition of the SK-MEL-5 human tumor cell line is measured as a screen for anti-cancer activity. Cells are grown in 96 well plates and exposed to the test compound for 48 hours. Compounds are tested at a single concentration, which is 10^-5 M for most compounds. The reported endpoint is percent growth (GI% or GIPRCNT), where numbers from 0 - 100% represent growth inhibition, and numbers from -100% - 0 represent cell death. For example, a value of 40 represents 60% growth inhibition. A value of 0 means no net growth occurred over the course of the experiment. A value of -40 indicates 40% of cells at the beginning of the experiment died by the end of the experiment. A value of -100 means all cells are dead at the end of the experiment.
NCI-60 Human Tumor Cell Lines Screen was performed using the standard one-dose NCI protocol, which is described in more detail at https://dtp.cancer.gov/discovery_development/nci-60/default.htm.
Compounds with GIPRCNT values below 10 were considered active. Activity score was based on GIPRCNT using the following formula: […]
Score is 0 for GIPRCNT values of 100 or above, 50 for GIPRCNT values of 0, and 100 for GIPRCNT values of -100.
For the compound `O=C(O)c1c(Cl)c(Cl)c(Cl)c(Cl)c1-c1c2cc(I)c(=O)c(I)c-2oc2c(I)c(O)c(I)cc12`, the growth is 107% (inactive) and 110% (inactive) and 96.1% (inactive). For `O=C(Nc1cccc(Br)c1)Oc1cccc2cccnc12`, the growth was 101% (inactive).

The test is the same for the next values; noted with them: 10 µM unless noted.
For `CCCCCCCCCCCCCCCCOP(=O)([O-])OCC[N+](C)(C)C`, the growth is 59.1% (inactive). `O=C1C=CC(=O)N1C1c2ccccc2-c2ccccc21`: the growth is 105% (inactive). On to `Oc1c(Cl)cc(Cl)c2cccnc12`, for which the growth is 33.2% (inactive) and 28.1% (inactive).

As for `C=C(Cl)C(=NC(C)(C)C)Nc1ccccc1C`, the growth was 95.4% (inactive). In the case of `O=C(Nc1ccccc1)Oc1c(Cl)c(Cl)c(Cl)c(Cl)c1Cl`, the growth was 101% (inactive) and 96.1% (inactive). As for `N#CSCc1ccc(Cl)c(CSC#N)c1`, the growth is 19.8% (inactive). Same read-out and setting: then `O=C1OCc2cccc3cccc1c23`, with 101% (inactive). For `Cc1ccc2nc(-[n+]3cc4ccccc4cc3C)ccc2c1`, the growth is -27.5% (active). For the compound `COC(=O)C(CSC(c1ccccc1)(c1ccccc1)c1ccccc1)NC(=O)C(CC(N)=O)NC(=O)OCc1ccccc1` (stereo not drawn) (Cbz-Asn-Cys(Trt)-OMe; configuration not given here), the growth is 14.1% (inactive). Regarding `C1=C(c2ccccc2)C(c2ccc(OCCN3CCCCC3)cc2)Oc2ccccc21` (stereo not given), the growth was -95.5% (active).

Take `CNc1ccc2c(c1)c1ccccc1n2C`: the growth is 101% (inactive). The same measure, in the same setting: then `Oc1ccc(/C=N/NC(=S)Nc2ccccc2)nc1`, with -45.3% (active). Same read-out and setting: then `CCCCCCC(C)c1ccccc1O` (stereo not given) (tested in a mixture with another compound), with 111% (inactive); and `CCOC(=O)/C(=C\c1ccc(-c2ccccc2)cc1)C(C)=O`, with 98.7% (inactive); and `CC(C)(C)CC(C)(C)c1ccc(OCCSC(=N)N)cc1`, with 27.9% (inactive).

With `Cc1ccc2nc(C[n+]3ccc4ccccc4c3)ccc2c1`, the growth was -31.1% (active). The same measure, in the same setting: then `COc1ccccc1/C=C\C(=O)c1ccccc1`, with 72.3% (inactive); and `O=C(Nc1ccccc1)c1cc(Cl)ccc1O`, with 7.81% (active). On to `O=C(/C=C/c1cccc(Cl)c1)c1ccccc1`, for which the growth was 94% (inactive) and 93.4% (inactive). As for `CCC(CCCN(CC)CCc1ccccc1)OC(=O)c1cc(OC)c(OC)c(OC)c1` (stereo not given), the growth is 91.3% (inactive). On to `COC(=O)c1nc(=S)[nH]c(C(=O)OC)c1C(=O)c1ccc2ccccc2c1`, for which the growth is 98.9% (inactive). With `CN(C)CCOc1ccc2c(c1)C(=O)/C(=C\c1ncc([N+](=O)[O-])n1C)C2`, the growth is -97.6% (active).

In the case of `N#CSCc1c(Cl)cccc1Cl`, the growth is 87.5% (inactive). For the compound `CN=C(N)N/N=C(\C)c1ccc2c(c1)Cc1cc(/C(C)=N/NC(N)=NC)ccc1-2`, the growth is -89.9% (active). For `Cc1cc2nc(CS)[nH]c2cc1C`, the growth was 87.7% (inactive). As for `CC(=O)Nc1cccc2cc(O)ccc12`, the growth is 113% (inactive) and 117% (inactive) and 106% (inactive). Consider `CC1OC2CC(=O)OC2C2=C1C(=O)c1c(O)cccc1C2=O` (stereo not given), for which the growth was -100% (active). In the case of `O=C1c2cccnc2-c2nccc3c2c1nc1cc(Br)ccc13`, the growth is -97% (active) and -95.4% (active). For `Cc1c2ccccc2c(C)c2c1ccc1ccccc12`, the growth was 93.1% (inactive). Turning to `O=C(/C=C/C=C/c1ccccc1)c1ccco1`, the growth is 91.1% (inactive). The same measure, in the same setting: to `CC1SC(=S)N(c2ccc(Cl)cc2)C1=O` (stereo not given) belongs 94.6% (inactive) and 93.6% (inactive); to `S=C(N/N=C/c1ccccn1)Nc1ccccn1`, -22.2% (active); to `COc1cc(/C=C(/C)C[N+](=O)[O-])ccc1O`, 101% (inactive). Still for that read-out and setting: to `O=C(Oc1cccc2cccnc12)c1ccccc1` belongs 105% (inactive) and 100% (inactive).

For `CC(C)(C)c1ccc(O)c(C2CCCCC2)c1`, the growth is 96.3% (inactive). Still for that read-out and setting: to `Cc1cc(C(C)(CC(C)C)c2ccc(O)c(C)c2)ccc1O` belongs 97.5% (inactive).

Staying with this test, now noted: 100 µM.
On to `O=C(O)c1c(Cl)c(Cl)c(Cl)c(Cl)c1-c1c2cc(I)c(=O)c(I)c-2oc2c(I)c(O)c(I)cc12`, for which the growth was 22.1% (inactive). With `O=C(Nc1cccc(Br)c1)Oc1cccc2cccnc12`, the growth is 2.15% (active).
